Data on six substances can be found in PMC11062913.

Assay [1] addresses DNA-directed RNA polymerase II subunit RPB7 (UniProt P62487). The assay is described as follows: cross-link between two proteins; cross-linking mass spectrometry.
In assay [2] the target is Histone H2A type 1 (UniProt P06897). The assay is described as above.
The next assay concerns the target Histone H2B 1.1 (UniProt P02281). The assay is described as above.
The target in assay [3] is Histone H3.2 (UniProt P84233). Described as above.
For assay [4], the target named is Transcription elongation factor SPT4 (UniProt P63272). In words: cross-link between two proteins; cross-linking mass spectrometry; two-hybrid or complementation screen.
For assay [5], the target named is Histone H3.2 (UniProt P84233). In words: cross-linking mass spectrometry.
The next assay has as its target Histone H4 (UniProt P62799). In words: cross-linking mass spectrometry.
For assay [6], the target named is Transcription elongation factor A protein 1 (UniProt P23193). In words: cross-link between two proteins; cross-linking mass spectrometry.
The target in assay [7] is Histone H2A type 1 (UniProt P06897). In words: cross-linking mass spectrometry.

“Transcription elongation factor SPT5, O00267”: the “listed as a hit” value (in assay [1]; in the assay with Histone H2A type 1 [2]; in the assay with Histone H2B 1.1; with Histone H3.2 [3]; in assay [4]) was “yes” throughout.
For the substance “Transcription elongation factor A protein 1, P23193”, the “listed as a hit” value in the assay with Histone H3.2 [3] was “yes”.
Regarding “DNA-directed RNA polymerase II subunit RPB7, P62487”, in the assay with Histone H3.2 [3], the “listed as a hit” value is listed as “yes”.
Regarding Histone H4, P62799, the “listed as a hit” value with Histone H3.2 [3] is listed as “yes”.
Consider Histone H2A type 1, P06897, for which the “listed as a hit” value (with Histone H3.2 [5]; in the assay with Histone H4; in [6]) was “yes” in each case.
Consider Histone H2B 1.1, P02281, for which the “listed as a hit” value with Histone H2A type 1 [7], with Histone H3.2 [5] and with Histone H4 was “yes” each time.
